In PubChem BioAssay AID1508636 (National Center for Advancing Translational Sciences (NCATS), 2021):
Inconclusive results are not listed. Activity calls are given as the source filed them. Calls come from the whole dose curve; as a rule, active = well fitted inhibition curve with a large enough effect; inconclusive = small, poorly fitted or top-dose-only effect; inactive = flat fitted curve, though single readings scatter. *1 amine or outer side, *2 acyl side, *3 side chain or, on linkers, in order; H or OH if unused. Where a SMILES comes first, the peptide text is derived from it. Bridges are numbered along the chain shown (N, C = ends). Roman numbers before positions name the chains, in order. [ ]: non-standard residue; d: D form. The star is where a group is joined. ξ: configuration not given here. Actinocin(9to1) = Cc1c2oc3c(C)ccc(C(=O)[*:1])c3nc-2c(C(=O)[*:2])c(N)c1=O; ξNMeV = CNC(C(=O)O)C(C)C; Cbz = O=C(OCc1ccccc1)*; Nva = CCC[CH](N)C(=O)O; ξV = CC(C)C(N)C(=O)O; Sar = CNCC(=O)O

The molecules below were run against ATP-dependent translocase ABCB1 (Homo sapiens) (UniProt P08183) (assay: qHTS for characterization and localization of zebrafish homologs of the human ABCB1 multidrug transporter: P-gp overexpressing MDR-19 cells). Conditions: MDR-19 cells overexpressing P-gp, CellTiter-Glo luminescence viability, 72 h; series mostly up to 46.1 µM; activity change, negative = inhibition: at the top concentration.
Text: The zebrafish has emerged as a potential model to study the blood-brain barrier (BBB) given its similarities with mammalian systems. However, little information has been available with regard to homologous ATP-binding cassette transporters expressed at the zebrafish BBB. Two transporters that are highly expressed at the human BBB are P-glycoprotein (P-gp, encoded by the ABCB1 gene) and ABCG2 (encoded by the ABCG2 gene). In this study, we focus on characterization of P-gp homologs in the zebrafish, which has two genes that are homologous to human ABCB1 - abcb4 and abcb5. We generated stably-transfected cell lines to determine their substrate specificities. […] Zebrafish abcb4 also colocalized with claudin 5 expression in brain endothelial cells.
A high-throughput screen was performed as previously described on empty vector transfected cells, P-gp-overexpressing MDR-19 cells and cells transfected with full-length zebrafish abcb4 (ZF Abcb4) or abcb5 (ZF Abcb5). Briefly, cells were plated into 1536-well plates at a density of 500 cells/well in 5 uL media. P-gp substrate compounds (approximately 90) selected from our previous study were then added at varying concentrations using a 1536-head pin tool (Kalypsis, San Diego, CA) and plates were incubated at 37C in 5% CO2 for 72 h. CellTiter-Glo reagent (Promega) was dispensed into the wells, incubated for 5 min and luminescence was read on a ViewLux instrument (Perkin-Elmer).
Cytotoxic compounds were defined as those that yielded a curve class of -1.1, -1.2, -2.1, -2.2, -2.3, or -2.4, a maximum response of >50% and an AC50 of < 10 uM. All compounds from screening analysis were tested in Vector (empty vector control), MDR-19 (P-gp overexpressing), zebrafish abcb4 (ZF Abcb4) and abcb5 (ZF Abcb5) expression cell lines.
1. Tobie D Lee, Olivia W Lee, Kyle R Brimacombe, Lu Chen, Rajarshi Guha, Sabrina Lusvarghi, Bethilehem G Tebase, Carleen Klumpp-Thomas, Robert W Robey, Suresh V Ambudkar, Min Shen, Michael M Gottesman, Matthew D Hall. A High-Throughput Screen of a Library of Therapeutics Identifies Cytotoxic Substrates of P-glycoprotein. Mol Pharmacol. 2019, Nov;96(5):629-640.

Chain of ATP-dependent translocase ABCB1 (Homo sapiens) (P08183 whole entry, looked up): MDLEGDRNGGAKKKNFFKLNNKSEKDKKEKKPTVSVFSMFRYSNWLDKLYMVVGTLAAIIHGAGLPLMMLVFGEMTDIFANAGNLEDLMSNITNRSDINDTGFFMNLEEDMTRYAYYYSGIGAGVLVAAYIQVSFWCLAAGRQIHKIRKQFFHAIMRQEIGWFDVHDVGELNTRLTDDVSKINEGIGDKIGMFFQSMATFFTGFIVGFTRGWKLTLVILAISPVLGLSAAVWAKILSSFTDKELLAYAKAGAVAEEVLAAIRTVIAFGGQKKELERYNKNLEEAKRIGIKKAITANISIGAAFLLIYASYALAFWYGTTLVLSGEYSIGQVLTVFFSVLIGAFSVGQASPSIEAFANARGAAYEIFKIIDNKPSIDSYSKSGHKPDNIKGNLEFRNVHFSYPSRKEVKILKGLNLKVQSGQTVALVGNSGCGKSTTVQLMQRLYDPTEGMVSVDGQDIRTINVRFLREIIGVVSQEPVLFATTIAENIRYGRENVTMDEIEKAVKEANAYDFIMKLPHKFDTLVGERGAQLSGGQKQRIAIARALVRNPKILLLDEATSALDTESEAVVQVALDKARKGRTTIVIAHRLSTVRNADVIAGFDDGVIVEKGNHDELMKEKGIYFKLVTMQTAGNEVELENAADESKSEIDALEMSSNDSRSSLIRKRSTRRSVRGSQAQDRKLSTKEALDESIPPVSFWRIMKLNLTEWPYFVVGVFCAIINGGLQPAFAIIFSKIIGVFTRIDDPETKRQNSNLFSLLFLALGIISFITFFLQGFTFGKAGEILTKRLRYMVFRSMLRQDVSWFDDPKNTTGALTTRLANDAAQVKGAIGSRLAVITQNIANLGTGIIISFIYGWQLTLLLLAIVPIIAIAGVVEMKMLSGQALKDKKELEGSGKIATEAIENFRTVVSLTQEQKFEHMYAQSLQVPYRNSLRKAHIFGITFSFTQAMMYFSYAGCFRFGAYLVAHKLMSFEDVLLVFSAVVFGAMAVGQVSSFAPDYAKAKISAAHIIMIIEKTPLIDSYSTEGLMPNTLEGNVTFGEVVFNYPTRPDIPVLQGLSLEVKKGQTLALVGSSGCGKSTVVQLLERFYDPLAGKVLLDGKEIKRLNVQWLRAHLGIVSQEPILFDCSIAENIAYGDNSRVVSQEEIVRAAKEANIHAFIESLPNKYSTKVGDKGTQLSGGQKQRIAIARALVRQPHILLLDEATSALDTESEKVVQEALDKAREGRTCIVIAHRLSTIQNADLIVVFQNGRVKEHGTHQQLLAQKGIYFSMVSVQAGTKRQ

Question: How did the “activity change, negative = inhibition” value turn out when `CCn1c(-c2nonc2N)nc2c(C#CC(C)(C)O)ncc(OC[C@H]3CCCNC3)c21` was run?
Answer: -13.1% (inactive)

Question: How did the Potency turn out when `CC(C)C[C@H](NC(=O)[C@H](CCc1ccccc1)NC(=O)CN1CCOCC1)C(=O)N[C@@H](Cc1ccccc1)C(=O)N[C@@H](CC(C)C)C(=O)[C@@]1(C)CO1` was run?
Answer: 0.743 µM (active)

Question: `CC[C@@H]1C(=O)N(C)c2cnc(Nc3ccc(C(=O)NC4CCC(N5CCN(CC6CC6)CC5)CC4)cc3OC)nc2N1C(C)C` (stereo not given in full) was tested. Which Potency did it give?
Answer: 2.35 µM (active)

Question: With `CCN1CCN(Cc2ccc(NC(=O)Nc3ccc(Oc4cc(NC)ncn4)cc3)cc2C(F)(F)F)CC1` as the molecule, how does the “activity change, negative = inhibition” value read?
Answer: 4.09% (inactive)

Question: How did the Potency turn out when `C#Cc1cccc(Nc2ncnc3cc(OC)c(OCCCCCCC(=O)NO)cc23)c1` was run?
Answer: 14.8 µM (active)

Question: Which Potency does the source give for `CC(=O)C1(O)Cc2c(O)c3c(c(O)c2C(OC2CC(N)C(O)C(C)O2)C1)C(=O)c1c(O)cccc1C3=O` (stereo not given) here?
Answer: 0.148 µM (active)

Question: How did the “activity change, negative = inhibition” value turn out when `CN(C)C1CCN(C(=O)c2ccc(NC(=O)Nc3ccc(-c4nc(N5CCOCC5)nc(N5CCOCC5)n4)cc3)cc2)CC1` was run?
Answer: 4.04% (inactive)

Question: How did the “activity change, negative = inhibition” value turn out when `COc1ccc(CC2C(=O)NC(C)C(=O)N(C)C3Cc4ccc(cc4)Oc4cc(ccc4OC4OC(CO)C(O)C(O)C4O)CC(C(=O)NC(C)C(=O)NC(C)C(=O)N2C)N(C)C3=O)cc1` (stereo not given) was run?
Answer: -8.38% [at 15.2 µM] (inactive)

Question: `Cc1ccc(-c2ncn(-c3ccc(Nc4nccc(-c5cccc(N6CCOCC6)c5)n4)cc3)n2)cn1` was tested. Which Potency did it give?
Answer: 3.72 µM (active)

Question: For `CN(C)C/C=C/C(=O)Nc1cccc(C(=O)Nc2ccc(Nc3nccc(-c4cccnc4)n3)cc2)c1`, which “activity change, negative = inhibition” value is on record?
Answer: -8.41% (inactive)

Question: How did the “activity change, negative = inhibition” value turn out when `O=C(NC1CC1)c1cccc(-c2ccc3c(NC(=O)C4CC4)n[nH]c3c2)c1` was run?
Answer: -21.2% (inactive)

Question: `Cc1[nH]c2ccccc2c1CCNCc1ccc(/C=C/C(=O)NO)cc1` was tested. Which Potency did it give?
Answer: 1.32 µM (active)

Question: Which “activity change, negative = inhibition” value does the source give for `COc1cc2c(NC3CCN(C(C)C)CC3)nc(N3CCCN(C)CC3)nc2cc1OCCCN1CCCC1` here?
Answer: -13.1% (inactive)

Question: How did the Potency turn out when `CN(c1ncccc1CNc1nc(Nc2ccc3c(c2)CC(=O)N3)ncc1C(F)(F)F)S(C)(=O)=O` was run?
Answer: 18.7 µM (active)

Question: Which Potency does the source give for `CC(C)C[C@H](NC(=O)[C@@H](NC(=O)c1cccc(-c2ccccc2)n1)[C@@H](C)O)B(O)O` here?
Answer: 0.372 µM (active)

Question: For `COc1cc(C(=O)NC2CCN(C)CC2)ccc1Nc1ncc2c(n1)N(C1CCCC1)CC(F)(F)C(=O)N2C`, which Potency is on record?
Answer: 3.32 µM (active)

Question: `C/C=C1/NC(=O)C2CSSCCC=CC(CC(=O)NC(C(C)C)C(=O)N2)OC(=O)C(C(C)C)NC1=O` (stereo not given) was tested. Which Potency did it give?
Answer: 7.43 µM (active)

Question: Which Potency does the source give for `Cc1c2oc3c(C)ccc(C(=O)N[C@@H]4C(=O)NC(C(C)C)C(=O)N5CCC[C@H]5C(=O)N(C)CC(=O)N(C)C(C(C)C)C(=O)O[C@@H]4C)c3nc-2c(C(=O)N[C@@H]2C(=O)NC(C(C)C)C(=O)N3CCC[C@H]3C(=O)N(C)CC(=O)N(C)C(C(C)C)C(=O)O[C@@H]2C)c(N)c1=O` (stereo not given in full) (I: T[ξV]P[Sar][ξNMeV] / II: T[ξV]P[Sar][ξNMeV]; ester I:1-I:C, II:1-II:C; linker I:N-II:N via Actinocin(9to1)) here?
Answer: 0.469 µM (active)

Question: Which Potency does the source give for `Cc1ccc(C(=O)N(CCCN)[C@@H](c2oc3cc(Cl)ccc3c(=O)c2Cc2ccccc2)C(C)C)cc1` here?
Answer: 13.2 µM (active)

Question: How did the “activity change, negative = inhibition” value turn out when `CCc1cccc(CC)c1NC(=O)N1Cc2[nH]nc(NC(=O)c3ccc(N4CCN(C)CC4)cc3)c2C1` was run?
Answer: 3.47% (inactive)

Question: `Cc1ccc(C(=O)N(CCCN)C(c2nc3cc(Cl)ccc3c(=O)n2Cc2ccccc2)C(C)C)cc1` (stereo not given) was tested. Which Potency did it give?
Answer: 14.8 µM (active)

Question: For `COC[C@H](NC(=O)c1cnc(C)s1)C(=O)N[C@@H](COC)C(=O)N[C@@H](Cc1ccccc1)C(=O)[C@@]1(C)CO1`, which Potency is on record?
Answer: 0.59 µM (active)

Question: `CCN(CC)Cc1ccc(C(=O)N(CCc2ccccc2OC)[C@@H]2CCNC2)cc1` was tested. Which “activity change, negative = inhibition” value did it give?
Answer: 0.0961% (inactive)

Question: Which “activity change, negative = inhibition” value does the source give for `CO[C@H]1/C=C/C=C/C=C/C[C@H](OC(=O)[C@@H](C)NC(=O)C2CCCCC2)[C@H](C)[C@@H](O)/C(C)=C/CCc2cc(O)cc(c2)NC(=O)C1` here?
Answer: -13.5% [at 15.2 µM] (inactive)

Question: Which “activity change, negative = inhibition” value does the source give for `CC(C)CC(=O)Nc1n[nH]c2c1CN(C(=O)C1CCN(C)CC1)C2(C)C` here?
Answer: -14.7% (inactive)

Question: How did the Potency turn out when `C=CCNC1=C2CC(C)CC(OC)C(O)C(C)/C=C(\C)C(OC(N)=O)C(OC)/C=C/C=C(\C)C(=O)NC(=CC1=O)C2=O` (stereo not given) was run?
Answer: 10.5 µM (active)

Question: With `COc1cc2ncn(-c3cc(OCc4ccccc4C(F)(F)F)c(C(N)=O)s3)c2cc1OC` as the molecule, how does the Potency read?
Answer: 5.4 µM (active)

Question: Which Potency does the source give for `CC(NCc1ccc2c(c1)nc(NC(=O)c1ccc(-c3cn[nH]c3)s1)n2CC(C)(C)O)C(C)(C)C` (stereo not given) here?
Answer: 2.96 µM (active)

Question: How did the “activity change, negative = inhibition” value turn out when `COc1cc2c(NC3CCN(C(C)C)CC3)nc(N3CCCN(C)CC3)nc2cc1OCCOCCN(C)C` was run?
Answer: -8.95% (inactive)

Question: For `C[C@@]12O[C@@H](C[C@]1(O)CO)n1c3ccccc3c3c4c(c5c6ccccc6n2c5c31)CNC4=O`, which Potency is on record?
Answer: 8.33 µM (active)

Question: Which Potency does the source give for `CCCCc1nc2cc(C=CC(=O)NO)ccc2n1CCN(CC)CC` here?
Answer: 5.26 µM (active)

Question: For `C[C@@H]1O[C@@H](O[C@H]2[C@@H](OC(=O)[C@]34CCC(C)(C)CC3C3=CCC5[C@@]6(C)C[C@H](O)[C@H](O[C@@H]7O[C@H](CO)[C@@H](O)[C@H](O)[C@H]7O[C@@H]7OC[C@@H](O)[C@H](O)[C@H]7O)[C@@](C)(C(=O)O)C6CC[C@@]5(C)[C@]3(C)CC4)OC[C@H](O)[C@@H]2O)[C@H](O)[C@H](O)[C@H]1O[C@@H]1OC[C@@H](O)[C@H](O)[C@H]1O` (stereo not given in full), which activity change, negative = inhibition is on record?
Answer: -1.44% [at 8.96 µM] (inactive)

Question: For `CCCC(C=O)NC(=O)C(CC(C)C)NC(=O)C(CC(C)C)NC(=O)OCc1ccccc1` (stereo not drawn) (Cbz-Leu-Leu-[Nva]-aldehyde; configuration not given here), which Potency is on record?
Answer: 4.18 µM (active)

Question: With `CN(C)c1ccc(C(=C2C=CC(=[N+](C)C)C=C2)c2ccc(N(C)C)cc2)cc1` as the molecule, how does the Potency read?
Answer: 4.69 µM (active)

Question: `C=C1CO[C@@]2(O[C@H]3CC4C5CC=C6C[C@@H](O)C[C@@H](O[C@@H]7OC[C@H](O)[C@H](O[C@@H]8OC[C@@H](O)[C@H](O)[C@H]8O)[C@H]7O[C@@H]7O[C@@H](C)[C@H](OC(C)=O)[C@@H](OC(C)=O)[C@H]7OC(C)=O)[C@]6(C)C5CC[C@]4(C)[C@@H]3[C@@H]2C)[C@@H](O)[C@H]1OC1OC(C)C(O)C(O)C1O` (stereo not given in full) was tested. Which activity change, negative = inhibition did it give?
Answer: 3.31% [at 8.96 µM] (inactive)

Question: For `CC(=O)O[C@@H]1C[C@H](O)[C@@]23CO[C@@H](O)C1(C)[C@@H]2C[C@@H](O)[C@]1(C)[C@@H]3C(=O)[C@H](OC(C)=O)[C@@]2(C)[C@H](c3ccoc3)C[C@H]3O[C@]321`, which Potency is on record?
Answer: 3.72 µM (active)

Question: `CCC(C)C(=O)OC1CC(O)C23C4OCC5(C(O)CC2C1(C)C(O)O4)C3C(=O)C(O)C1(C)C(O)(c2ccoc2)CC2OC251` (stereo not given) was tested. Which “activity change, negative = inhibition” value did it give?
Answer: 3.34% [at 15.2 µM] (inactive)

Question: Which Potency does the source give for `C[C@@H](Oc1cc(-n2cnc3ccc(CN4CCN(C)CC4)cc32)sc1C(N)=O)c1ccccc1C(F)(F)F` here?
Answer: 0.469 µM (active)

Question: For `CC(C)(C)c1cnc(CSc2cnc(NC(=O)C3CCNCC3)s2)o1`, which Potency is on record?
Answer: 24.1 µM (active)

Question: Which Potency does the source give for `Cc1cc(Nc2cc(NC(=O)c3c(Cl)cccc3Cl)ccn2)nc(N)n1` here?
Answer: 13.2 µM (active)
